“And” between values parts separate entries of the source, which are not always exact repeats. Equal entries are not always repeated. Records with an inconclusive call do not appear. Some compounds were tested as several samples or in several runs, with calls that do not always agree. The source made the active and inactive calls. Calls come from the whole dose curve; as a rule, active = well fitted inhibition curve with a large enough effect; inconclusive = small, poorly fitted or top-dose-only effect; inactive = flat fitted curve, though single readings scatter.
Tests used:
CRL-7250 = normal cell line; test: Cytotoxic Profiling of Annotated Libraries Using Quantitative High-Throughput Screening (AID 1296008); details: Five cell lines viability, CellTiter-Glo ATP luminescence, 48-72 h; max response: hits give low values; note: potency is the fitted concentration of half-maximal effect; for max response: % is set by controls: 0 for no effect and ±100 for the full control effect
How it was run: (§1)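 Compounds were pin-transferred onto cells and incubated 48 or 72 hr at 37 degree Celsius, 95% humidity. CellTiter-Glo was added, plates sat 10 min at room temperature, then ATP-coupled luminescence was imaged as the viability read-out.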

HaCat [1] = test: as above; details: Five cell lines viability, CellTiter-Glo ATP luminescence, 48-72 h; max response: hits give low values
How it was run: as §1

NIH3T3 = test: as above; details: Five cell lines viability, CellTiter-Glo ATP luminescence, 48-72 h; max response: hits give low values
How it was run: as §1

MCC-13 = test: qHTS assay to identify novel small-molecules to repurpose for Merkel cell carcinoma treatment (AID 1296009); details: MCC and control cell lines, CellTiter-Glo viability, 72 h; series mostly up to 46 µM; note: potency is the fitted concentration of half-maximal effect
How it was run: (§2)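 Viability readout: ATP luminescence (CellTiter-Glo) after 72 hr drug exposure at 37 degree celsius. Dose-response format was 8 points for NPC and 11 points for MIPE; data normalized to in-plate controls.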

KB-3-1 = test: Cytotoxic Profiling of Annotated Libraries Using Quantitative High-Throughput Screening (AID 1296008); details: Five cell lines viability, CellTiter-Glo ATP luminescence, 48-72 h; max response: hits give low values; note: potency is the fitted concentration of half-maximal effect; for max response: % is set by controls: 0 for no effect and ±100 for the full control effect
How it was run: as §1

HACAT [2] = test: qHTS assay to identify novel small-molecules to repurpose for Merkel cell carcinoma treatment (AID 1296009); details: MCC and control cell lines, CellTiter-Glo viability, 72 h; series mostly up to 44.8 µM; note: potency is the fitted concentration of half-maximal effect
How it was run: as §2

MCC-26 = test: as above; details: MCC and control cell lines, CellTiter-Glo viability, 72 h; series mostly up to 46 µM
How it was run: as §2

MKL-1 = test: as above; details: MCC and control cell lines, CellTiter-Glo viability, 72 h; series mostly up to 46 µM
How it was run: as §2

HEK293 = test: Cytotoxic Profiling of Annotated Libraries Using Quantitative High-Throughput Screening (AID 1296008); details: Five cell lines viability, CellTiter-Glo ATP luminescence, 48-72 h; max response: hits give low values; note: potency is the fitted concentration of half-maximal effect; for max response: % is set by controls: 0 for no effect and ±100 for the full control effect
How it was run: as §1

P94_40 = test: qHTS profiling for inhibitors of Plasmodium falciparum proliferation (AID 504749);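 note: 0% = DMSO vehicle and full inhibition = artemisinin control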; details: P. falciparum in erythrocytes, SYBR Green DNA, 72 h; series mostly up to 28.7 µM
How it was run: (§3)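 Quantitative HTS: compounds pinned into medium, infected erythrocytes added (0.3% parasitemia, 2.5% hematocrit), 72 h culture at 37 C under 5% CO2. Saponin/Triton lysis with SYBR Green I, overnight RT, then fluorescence read.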

PAD = test: as above; details: P. falciparum in erythrocytes, SYBR Green DNA, 72 h; series mostly up to 28.7 µM
How it was run: as §3

PC15 = test: as above; details: P. falciparum in erythrocytes, SYBR Green DNA, 72 h; series mostly up to 28.7 µM
How it was run: as §3

PC49 = test: as above; details: P. falciparum in erythrocytes, SYBR Green DNA, 72 h; series mostly up to 28.7 µM
How it was run: as §3

SC27B = test: as above; details: P. falciparum in erythrocytes, SYBR Green DNA, 72 h; series mostly up to 28.7 µM
How it was run: as §3

TAB109 = test: as above; details: P. falciparum in erythrocytes, SYBR Green DNA, 72 h; series mostly up to 28.7 µM
How it was run: as §3

TAB113 = test: as above; details: P. falciparum in erythrocytes, SYBR Green DNA, 72 h; series mostly up to 28.7 µM
How it was run: as §3

TAB165 = test: as above; details: P. falciparum in erythrocytes, SYBR Green DNA, 72 h; series mostly up to 28.7 µM
How it was run: as §3

W2 = test: as above; details: P. falciparum in erythrocytes, SYBR Green DNA, 72 h; series mostly up to 28.7 µM
How it was run: as §3
Note: nearly all actives have a fitted effect of over 60% in size.

CC=C1NC(=O)[C@H]2CSSCCC=C[C@H](CC(=O)N[C@H](C(C)C)C(=O)N2)OC(=O)[C@H](C(C)C)NC1=O
active: Potency (CRL-7250) 0.0187 µM | Potency (HaCat [1]) 0.0372 µM | Potency (NIH3T3) 0.0469 µM | Potency (MCC-13) 0.235 µM

C=C1C(=CC=C2CCC[C@]3(C)[C@@H]([C@H](C)C=C[C@H](C)C(C)C)CC[C@@H]23)C[C@@H](O)C[C@@H]1O
inactive: max response (CRL-7250) -0.207% | outcome (HaCat [1]) | outcome (KB-3-1) | Potency (HACAT [2])
active: Potency (MCC-26) 14.8 µM | Potency (MKL-1) 1.18 µM

Cn1c2cc(S(C)=O)sc2c2cnn(Cc3cccc(N)c3)c(=O)c21 (stereo not given)
inactive: max response (CRL-7250) 0.238% | max response (HaCat [1]) -2.01% | max response (KB-3-1) -13.5% | max response (NIH3T3) -11.6% | Potency (MCC-13) | Potency (MCC-26) | Potency (MKL-1)

CC(C)C[C@H](NC(=O)CNC(=O)c1cc(Cl)ccc1Cl)B(O)O
active: Potency (CRL-7250) 1.48 µM | Potency (HaCat [1]) 3.72 µM | Potency (NIH3T3) 0.662 µM | Potency (MKL-1) 0.743 µM

Clc1cccc(-c2nnnn2Cc2cccnc2)c1Cl
inactive: max response (CRL-7250) -2.93% | max response (HaCat [1]) 3% and -9.84% | outcome (KB-3-1) | max response (NIH3T3) -9.84% and -14.4% | Potency (MCC-13) | Potency (MKL-1)

CNc1nccc(-c2cccnc2Oc2cc(C(=O)Nc3cccc(C(F)(F)F)c3)ccc2C)n1
active: Potency (CRL-7250) 7.31 µM | Potency (NIH3T3) 18.4 µM
inactive: outcome (KB-3-1) | Potency (MKL-1)

NCC(=O)Nc1ccc(-n2nc(C(F)(F)F)cc2-c2ccc3c(ccc4ccccc43)c2)cc1
active: Potency (KB-3-1) 26.4 µM and 23.1 µM
inactive: max response (CRL-7250) -6.6% | max response (HaCat [1]) -18.9% | max response (NIH3T3) -0.49% | Potency (MCC-13) | Potency (MCC-26) | Potency (MKL-1)

COc1cc2c(Oc3ccc4[nH]c(C)cc4c3F)ncnc2cc1OCCCN1CCCC1
active: Potency (CRL-7250) 8.2 µM | Potency (HaCat [1]) 8.33 µM and 7.31 µM | Potency (NIH3T3) 1.87 µM and 2.06 µM
inactive: Potency (MCC-13)

Cc1coc2c1C(=O)C(=O)c1c-2ccc2c1CCCC2(C)C
inactive: max response (HaCat [1]) -3.22% | outcome (HaCat [1]) | max response (KB-3-1) -4.98% | max response (NIH3T3) -27% | outcome (NIH3T3) | Potency (HACAT [2]) | Potency (MCC-13) | Potency (MKL-1)
active: Potency (HEK293) 9.2 µM | Potency (KB-3-1) 16.4 µM

C=CC(=O)N1CCC[C@@H](n2nc(-c3ccc(Oc4ccccc4)cc3)c3c(N)ncnc32)C1
active: Potency (HaCat [1]) 1.32 µM | Potency (HACAT [2]) 1.3 µM
inactive: max response (CRL-7250) 2.95% | max response (KB-3-1) -15.2% and 0.931% | Potency (MCC-13) | Potency (MKL-1)

CN(C)CCCN=c1c2ccccc2n(C)c2[nH]c(=O)n(C)c(=O)c12
active: Potency (CRL-7250) 11.8 µM | Potency (HaCat [1]) 18.7 µM | Potency (NIH3T3) 23.5 µM | Potency (MKL-1) 10.5 µM

CC1(C)O[C@@H]2C[C@@H]3[C@H]4C[C@@H](F)C5=CC(=O)C=C[C@]5(C)[C@@]4(F)[C@@H](O)C[C@]3(C)[C@]2(C(=O)CO)O1
inactive: Potency (P94_40) | Potency (PAD) | Potency (PC15) | Potency (PC49) | Potency (SC27B) | Potency (TAB109) | Potency (TAB113) | Potency (TAB165) | Potency (W2) | max response (CRL-7250) -20% | max response (HaCat [1]) -6.44% | outcome (KB-3-1) | max response (NIH3T3) -12.4% | Potency (MCC-13) | Potency (MCC-26) | Potency (MKL-1)

CC(C)[C@H](C(=O)Nc1ccc(C(=O)NO)cc1)c1ccccc1
active: Potency (CRL-7250) 4.18 µM | Potency (HaCat [1]) 5.9 µM | Potency (KB-3-1) 2.35 µM | Potency (MCC-13) 5.26 µM | Potency (MKL-1) 0.935 µM

CCCCCN(CCC12CC3CC(CC(C3)C1)C2)C(=O)NCCCc1ccncc1
inactive: max response (CRL-7250) -19% | max response (HaCat [1]) -32% | max response (NIH3T3) -9.34% | Potency (MCC-13) | Potency (MCC-26) | Potency (MKL-1)

O=C(C=Cc1cccc(S(=O)(=O)Nc2ccccc2)c1)NO
active: Potency (CRL-7250) 21.5 µM | Potency (HaCat [1]) 15.2 µM | Potency (KB-3-1) 6.05 µM | Potency (NIH3T3) 10.8 µM | Potency (MKL-1) 7.62 µM

COC(=O)[C@]12CCC(C)(C)C[C@@H]1[C@@H]1C(=O)C=C3[C@@]4(C)C=C(C#N)C(=O)C(C)(C)[C@@H]4CC[C@@]3(C)[C@]1(C)CC2
inactive: Potency (MCC-26) | Potency (MKL-1)
active: Potency (CRL-7250) 4.69 µM | Potency (HaCat [1]) 4.18 µM | Potency (KB-3-1) 1.18 µM

CNC(=O)c1nn(C)c2c1C(C)(C)Cc1cnc(Nc3ccc(N4CCN(C)CC4)cc3)nc1-2
active: Potency (CRL-7250) 46.9 nM and 580 nM | Potency (HaCat [1]) 1.66 µM and 2.06 µM | Potency (KB-3-1) 3.32 µM and 2.31 µM | Potency (NIH3T3) 1.3 µM | Potency (MCC-13) 5.9 µM | Potency (MKL-1) 4.69 µM

Reference: PubChem BioAssay (NCATS)
